Reference: PubChem BioAssay (NCATS)
Inconclusive results are not listed. Activity calls are given as the source filed them. The call rests on the fitted dose curve. Peptide text beside a SMILES is read from it.

assay: Cell Viability - SK-N-SH (AID 435); conditions: SK-N-SH neuroblastoma cell viability qHTS;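 further: compound exposure lasted 40 h at 37 °C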
From the text: NIH Chemical Genomics Center [NCGC]
NIH Molecular Libraries Screening Centers Network [MLSCN]
National Institutes of Environmental Health Sciences [NIEHS]
National Toxicology Program [NTP]
We have developed a 1536-well cell-based assay for quantitative high throughput screening (qHTS) against a number of cell lines to determine in vitro cytotoxicity of small molecules. This particular assay uses the SK-N-SH cell line which is derived from human neuroblastoma.
NCGC Assay Protocol Summary:
The CellTiter-Glo luminescent cell viability assay (Promega) is a homogeneous method to measure the number of viable cells in culture. The end point readout of this assay is based on quantitation of intracellular ATP, an indicator of metabolic activity, using the luciferase reaction. Luciferase catalyzes the oxidation of beetle Luciferin to oxyluciferin and light in the presence of ATP. The luminescent signal is proportional to amount of ATP present.
Using the CellTiter-Glo luminescent cell viability assay, the amount of cellular ATP was measured in the SK-N-SH cell line with complete culture medium following compound treatment for 40 hours. The assay was performed in opaque white Kalypsys 1536-well plates. In the screen, tamoxifen and doxorubicin were used as positive controls. Library compounds were measured for their ability to cause acute toxicity in the cell line, as reflected by a decrease in intracellular ATP levels, in a concentration-dependent manner. Data were normalized to the controls for basal activity (DMSO only) and 100% inhibition (100 uM tamoxifen). AC50 values were determined from concentration-response data modeled with the standard Hill equation.
qHTS protocol fo CellTiter Glo SK-N-SH cellular assay
[Step] [Parameter] [Value] [Description]
1. Reagent; 5 uL; 1500 SK-N-SH cells/well
2. Time; 5 hr; 37 °C incubation
4. Controls; 23 nL; Tamoxifen 0.34 uM to 100 uM & Doxorubicin 0.02 nM to 100 uM
5. Time; 40 hr; 37 °C incubation
6. Reagent; 5 uL; CellTiter Glo reagent
7. Time; 20 min; Room Temperature
8. Detection; Luminescence; Viewlux plate reader
Keywords: cell viability, cytotoxicity, SK-N-SH cell line, luminescence, NTPHTS, NTPHTS_NCGC, NIEHS, EPA, DSSTox, MLSMR, MLSCN, NIH Roadmap, qHTS, NCGC
Potency means the concentration at half of the fitted maximal effect.

| Structure (SMILES) | Potency |
| --- | --- |
| Nc1ccc(S(N)(=O)=O)cc1 | > 92 µM (inactive) |
| c1ccc2[nH]c(-c3cscn3)nc2c1 | > 92 µM (inactive) |
| CN(C)c1ccc2nc3ccc(=[N+](C)C)cc-3sc2c1 | 10.9 µM (active) |
| CCc1nc(N)nc(N)c1-c1ccc(Cl)cc1 | 25.6 µM (active) |
| CCCc1cc(=O)[nH]c(=S)[nH]1 | > 92 µM (inactive) |
| Cc1cc(O)c2c(c1)C(=O)c1cc(O)cc(O)c1C2=O | 35 µM (active) |
| CCCCC(CC)COC(=O)C(C#N)=C(c1ccccc1)c1ccccc1 (stereo not drawn) | > 92 µM (inactive) |
| CS(=O)(=O)OCCCCOS(C)(=O)=O | > 92 µM (inactive) |
| CC(=O)Nc1ccc(O)cc1 | > 92 µM (inactive) |
| COc1c2occc2cc2ccc(=O)oc12 | > 92 µM (inactive) |
| COC(=O)[C@H](Cc1ccccc1)NC(=O)[C@@H](N)CC(=O)O (H-Asp-Phe-OMe) | > 92 µM (inactive) |
| Cc1ccc(C)c(OCCCC(C)(C)C(=O)O)c1 | > 92 µM (inactive) |
| NS(=O)(=O)c1cc(C(=O)O)c(NCc2ccco2)cc1Cl | > 92 µM (inactive) |
